This excerpt belongs to a sample that is enriched for hits.
Pf Dd2 growth: qHTS Primary assay for Inhibitors of Plasmodium falciparum Dd2 growth in vitro; P. falciparum Dd2 growth, SYBR Green, 72 h; Potency, µM (doses to about 28.9 µM), for inactives: at the highest dose activity, negative = inhibition, most hits filed as inhibitors; actives 4.3% (n = 120,000); AID 1347417, 2020; active means well fitted inhibition curve with a large enough effect;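 further: plate controls were DMSO vehicle for no effect and reference drug for full effect; nearly all actives have a fitted effect of over 65% in size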
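Infected erythrocytes (Dd2, 0.3% parasitemia, 2.5% hematocrit final) are added to compound in RPMI-1640/Albumax II medium, grown 72 h at 37C in low oxygen, then lysed with saponin/Triton-X containing SYBR Green and read by fluorescence.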
The depositor's hits bear a star; i = inactive; [ ] = remark or other dose. Potency means the concentration at half of the fitted maximal effect.

SMILES	Pf Dd2 growth
CN(C)c1ccc(C(=O)N2CCC[C@H]2c2nc(-c3ccc(F)cc3)no2)cc1	-10%
Cc1ccc(C)c(N2CCN(S(=O)(=O)c3ccc4c(c3)CCCN4C(=O)C3CCC3)CC2)c1	6%
CSc1ccccc1OCc1cc(C(=O)NCCN2CCCCC2CO)no1 (configuration not stated)	11µM*
COc1ccc(OC)c(NC(=O)CN2C(=O)NC3(CCS(=O)(=O)CC3)C2=O)c1	-12%
O=C(Nc1ccc(C(F)(F)F)cc1)c1cc(S(=O)(=O)NC2CCCCC2)ccc1F	7.1µM*
COc1ccc(C(=O)N2CCN(C(=O)c3cccs3)C[C@@H]2C(=O)N[C@H]2CCCNC2=O)cc1	33%
CO[C@@H]1COCC[C@H]1NC(=O)CCSc1ccc2c(c1)OCCO2	-8%
CCNC(=O)N1CCC(c2noc(COc3ccc(C)cc3)n2)CC1	10µM*
COc1cccc(CC(=O)N2CCC3(CC2)CC(Cc2nc(-c4cccnc4)no2)CCO3)c1 (configuration not stated)	8.9µM*
O=C(Cn1nnnc1CN1CCOCC1)N1CCCC1c1ccc(F)cc1 (configuration not stated)	10%
COCC(=O)N1CCC(O)(c2csc(CN3CCc4ccccc4C3)n2)CC1	i
Cc1ccc(NC(=O)N2CCCC(Cn3cnc4cccnc43)C2)cc1C (configuration not stated)	-3%
O=C(NCC1CCN(Cc2ccccc2Cl)CC1)c1cc2ccc3cccnc3c2[nH]1	7.9µM*
Oc1ccccc1CN1CCNc2cc(Nc3cccnc3)ncc2C1	8.9µM*
Cc1csc(NC(=O)[C@@H]2C[C@@H](c3ccc(F)cc3)N([S+](=O)([O-])c3ccccc3)C2)n1	i
CCc1nncn1C1CCN(C(=O)c2cc(-c3cccs3)[nH]n2)C1 (configuration not stated)	i
COC(=O)[C@@H]1Cc2c([nH]c3ccccc23)[C@H]2C[C@@H](NCCc3cnc[nH]3)C[C@@H](c3ccccc3F)N21	i
COc1ccc(C(=O)NCc2nnc3ccc(-c4ccc(Cl)cc4)nn23)cc1OC	i
CN1Cc2ccccc2-n2ccnc2C12CCN(C(=O)c1ccn[nH]1)CC2	i[5.79 µM]
C[C@@H]1CN(C(=O)c2ccc(=O)n(C)c2)CC[C@@]1(O)C1CCOCC1	5%
Cc1ccc(-c2nnc(Nc3ccc(S(N)(=O)=O)cc3)c3ccccc23)cc1S(=O)(=O)N1CCCCC1	19%
Cn1c(=O)c2c(-c3cccc(Br)c3)n(C(C)(C)CO)cc2n(C)c1=O	-5%
COC1CN(c2cccc(F)c2)C12CCN(C(=O)c1ccc3ccccc3n1)CC2 (configuration not stated)	-2%
O=C(NC1CC1)[C@@H]1C[C@H](Oc2ccccc2)CN1C(=O)Cc1ccccc1	-16%
CN1C[C@@H](NC(=O)c2ccc3c(c2)OCO3)C[C@H]1c1nc(-c2ccc(Cl)cc2)no1	10µM*
SMILES	Pf Dd2 growth
CC(=O)NCC(=O)N1Cc2ccccc2CC2(CCN(C)C2)C1 (configuration not stated)	6%
COc1ccc2[nH]c(=O)c(CCC(=O)NCCc3ccc(S(N)(=O)=O)cc3)cc2c1	-19%
CC(C)c1nccn1Cc1cc(C(=O)N(C)Cc2ccccc2Cl)n[nH]1	i
CS(=O)(=O)N[C@H]1C[C@H]2C(=O)Nc3ccc(-c4cccs4)cc3C(=O)N2C1	-4%[44.1 µM]
COc1ccc(-c2noc(-c3cccn3CC(=O)N3CCc4ccccc43)n2)cc1F	25%
CN1C(=O)[C@H]2CN(Cc3ccco3)C[C@H]2C1=O	42%
O=C1Nc2ccccc2CC12CCCCN2[S+](=O)([O-])c1cccc(C(F)(F)F)c1 (configuration not stated)	i
Cc1ccc2nc(-c3cc(NC(=O)/C=C/c4ccccc4)ccc3Cl)oc2c1	11µM*
COc1ccccc1N1CCN(C(=O)Cn2c(=O)n3nc(-c4cccc(F)c4)nc3c3ccccc32)CC1	30%
Cc1ccc(NC(=O)CSc2nc(C)c(Cc3ccccc3)c(=O)[nH]2)cc1C	-25%
FC(F)(F)c1ccc(N2C3CCC2CN(Cc2ccc(Cl)cc2)C3)cc1	18%
Cc1cc2nc(-c3cc(NC(=O)c4cc5ccccc5o4)ccc3Cl)oc2cc1C	i
COCC(=O)Nc1ccc([C@H]2OCC(=O)N(CC(C)C)[C@@H]2CO)cc1	i
Cc1ccc(S(=O)(=O)C(CNC(=O)Cc2ccc(Cl)cc2)c2cccs2)cc1 (configuration not stated)	2%
Cc1noc(C)c1S(=O)(=O)N1C[C@@H](F)C[C@H]1C(=O)N1CCOCC1	13%
CCc1nnc2ccc(NC3CC3)nn12	2%
CCOc1cccc2sc(NC(=O)c3ccc(S(=O)(=O)N4CCCCC4C)cc3)nc12 (configuration not stated)	-7%
COc1ccc(S(=O)(=O)N2CCC(Oc3cccc(C(F)(F)F)c3)CC2)cc1OC	9%
COc1ccc(S(=O)(=O)N2CCOC[C@H](Oc3cccc(C)n3)C2)cc1	-28%[44.1 µM]
COc1ccccc1N1CCN(CC(O)COc2ccc(Cl)c(C)c2)CC1 (configuration not stated)	56%
Cc1cn2nc(C(=O)NCc3cc(F)cc(F)c3)cc2c(=O)[nH]1	10%
O=C(NCc1ccccn1)c1ccc2c(c1)n(Cc1cccc(F)c1)c(=O)c1ccnn12	5µM*
C[C@@H](NC(=O)C1=C[C@@H](NC(=O)Nc2ccc(F)cc2F)[C@@H](O)[C@H](O)C1)C(N)=O	-20%[44.1 µM]
O=C(COc1ccc(F)cc1)N1CCC(n2cc(-c3nc(C4CC4)no3)nn2)C1 (configuration not stated)	5.6µM*
CCCCC1CN(c2ccccc2OC)C(=O)CN1C(=O)c1cnn(C)c1 (configuration not stated)	-8%
SMILES	Pf Dd2 growth
CCCCCn1c(=O)[nH]c2cc(C(=O)N3CCN(c4ccccc4F)CC3)ccc2c1=O	-13%
Cc1cccc(NC(=O)Cn2c(=O)n(Cc3ccc(C(=O)NCc4ccc5c(c4)OCO5)cc3)c(=O)c3ccccc32)c1	4µM*
O=C(c1ccc2c(c1)OCO2)N1CCC(c2n[nH]c(=O)n2Cc2ccc(F)cc2)CC1	i
CC1=C(C(N)=O)C(c2cccc(C)c2)n2nc(-c3ccc(Cl)cc3)nc2N1 (configuration not stated)	4%
COCCO[C@H]1C(=O)N(C2CCN(S(=O)(=O)c3cn(C)cn3)CC2)[C@H]1c1ccncc1	19%
Cc1ccc(C)c(C(=O)N2CCC(C3CCNC3)CC2)c1 (configuration not stated)	9%
O=C([C@@H]1C[C@H](Oc2cccnc2)CN1C(=O)CCCc1ccccc1)N1CCOCC1	8%
CNCCNC(=O)C1CCN(c2nc(-c3ccccc3)nc3c2CCC3)CC1	13µM*
CCCn1cc(C(=O)N2CCN(S(=O)(=O)N3CCCC3)CC2)c(C)n1	-11%
Cc1ccc2c(c1)N1C(=O)OC[C@@H]1CCN(C(=O)c1ccc(C(F)(F)F)cc1)C2	-44%[44.1 µM]
COc1ccc(C2(C(=O)NCC(=O)N3CCCCCNC(=O)CC3c3ccccc3)CC2)cc1 (configuration not stated)	-2%

Compound activity from PubChem.
